# Assay results as given in PubChem BioAssay AID651601 (Sanford-Burnham Center for Chemical Genomics, 2012).
# Calls of active or inactive are those of the source.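 Rule for the calls: active = CXCR6 mean IC50 below 15 µM, and neither CCR6 nor CXCR5 mean IC50 under five times that; inactive = the rest.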
# Target: C-X-C chemokine receptor type 6 (Homo sapiens) (UniProt O00574)
# Test: chemokine receptor panel antagonism: CCR6, CXCR5, CXCR6, profiling panel, selectivity assay for CXCR6 antagonist project, cell-based, CHO-K1 PathHunter beta-arrestin, luminescence (AID 651601)
# Settings: antagonist mode, mean of runs
# Chain of C-X-C chemokine receptor type 6 (Homo sapiens) (O00574 whole entry, looked up): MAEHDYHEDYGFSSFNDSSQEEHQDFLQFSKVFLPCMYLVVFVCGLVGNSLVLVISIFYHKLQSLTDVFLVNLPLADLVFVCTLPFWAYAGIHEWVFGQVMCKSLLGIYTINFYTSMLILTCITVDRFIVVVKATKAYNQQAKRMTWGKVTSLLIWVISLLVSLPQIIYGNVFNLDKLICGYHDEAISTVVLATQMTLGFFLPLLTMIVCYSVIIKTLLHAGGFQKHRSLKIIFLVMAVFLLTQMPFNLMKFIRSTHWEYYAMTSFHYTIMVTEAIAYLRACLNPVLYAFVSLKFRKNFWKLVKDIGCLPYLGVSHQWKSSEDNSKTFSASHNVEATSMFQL
row,SMILES,outcome
1,O=C(CN1C2CCCC1CC(NC(=O)c1ccccc1)C2)Nc1ccccc1 (stereo unspecified),inactive
2,COc1cccc(C(=O)NC2CC3CCCC(C2)N3CC(=O)Nc2ccc(N(C)C)cc2)c1 (stereo unspecified),inactive
3,COc1cccc(C(=O)NC2CC3CCCC(C2)N3CC(=O)Nc2ccccc2C(F)(F)F)c1 (stereo unspecified),inactive
4,O=C(CN1C2CCCC1CC(NC(=O)c1ccccc1)C2)Nc1ccccc1C(F)(F)F (stereo unspecified),inactive
5,COc1cc(C(=O)NC2CC3CCCC(C2)N3CC(=O)Nc2ccccc2)cc(OC)c1OC (stereo unspecified),active
6,CN(C)c1ccc(NC(=O)CN2C3CCCC2CC(NC(=O)c2ccccc2)C3)cc1 (stereo unspecified),inactive
